The list is not random: actives were taken first. Their share in the collection is about 11%.
NS1 inh = blocks influenza NS1 protein function; Potency, µM (titrated, usually from 46.1 µM), for inactives: top-dose activity, positive = more growth; 0.4% of 270,000 active; calls by dose curve; note: actives are rising curves; nearly all actives have a fitted effect of over 50% in size
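OD600 was taken as the measure of yeast growth restored by compound in an NS1-expressing S. cerevisiae strain. Cells had been washed out of glucose medium and diluted 1:100 into galactose -URA medium, pH 6.0.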
Pf growth 48h = P. falciparum growth inhibition at 48 hours (one generation); P. falciparum luciferase growth in erythrocytes, 48 h; 5.9% of 310,000 active; Potency, µM (highest dose often 28.7 µM), for the others: at the top dose activity change, negative = inhibition, actives largely listed as inhibitors; note: % is set by controls: 0 for no effect and ±100 for the full control effect
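Here the parasites carry a stable luciferase gene and grow inside erythrocytes in Albumax-based RPMI medium with compound for one erythrocytic cycle. Activity is scored as loss of luminescent signal.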
HCV inh = HCV inhibition | Huh7.5.1 HCVcc-Cre infection, luciferase reporter, 44 h | 3.4% of 340,000 active | Potency, µM (series often up to 41.8 µM), for the others: top-dose activity change, negative = inhibition, most hits filed as inhibitors; note: % is set by controls: 0 for no effect and ±100 for the full control effect
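Infectious HCVcc-Cre (~0.5 moi) was added to cells just after compound, with cells seeded 4 h earlier at 1,000 per well. Luciferase activity after 44 h culture reported infection; substrate was incubated 15 min at room temperature before reading.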
Vaccinia mCherry = vaccinia inhibition (mCherry reporter); Vaccinia virus mCherry reporter infection, fluorescence; Potency, µM (series often up to 36.5 µM), inactives show at the highest dose activity change, negative = inhibition, usual class: inhibitors; 0.63% of 310,000 active; calls by dose curve; tested in A549 cells; note: % is set by controls: 0 for no effect and ±100 for the full control effect; nearly all actives have a fitted effect of over 35% in size
VACV Venus inh = vaccinia inhibition (Venus reporter); Vaccinia virus Venus reporter expression, fluorescence; AID 720580; 0.46% of 330,000 active; Potency, µM (doses to about 36.5 µM), inactives show at the highest dose activity change, negative = inhibition, usual class: inhibitors; calls by dose curve; tested in A549 cells; note: % is set by controls: 0 for no effect and ±100 for the full control effect; nearly all actives have a fitted effect of over 30% in size
Pf growth 96h = P. falciparum growth inhibition at 96 hours; P. falciparum luciferase reporter growth, 96 h; Potency, µM (titrated, usually from 28.7 µM), inactives show at the highest dose activity change, negative = inhibition, most hits filed as inhibitors; 6.9% of 320,000 active; note: % is set by controls: 0 for no effect and ±100 for the full control effect
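Parasite growth measured via integrated firefly luciferase reporter in P. falciparum. Infected erythrocytes at 2% hematocrit, 0.05% parasitemia final were treated 96 hours at 37 C under 5% CO2, and luminescence was read.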
Starred values were filed as active, the others as inactive; [ ] = dose if it differs, or a comment. Unless noted, calls come from the whole dose curve; as a rule, active = well fitted inhibition curve with a large enough effect; inconclusive = small, poorly fitted or top-dose-only effect, or another doubt; inactive = no such curve, though single readings can be large or run the other way. Potency is the fitted concentration of half-maximal effect.

Screening CC(C)c1ccc(NC(=O)c2ccc(F)c(S(=O)(=O)N3CCN(c4ccccc4F)CC3)c2)cc1 returned Vaccinia mCherry -2% and VACV Venus inh -28%.
O=C(Nc1cccc(F)c1)c1ccc(-n2cncn2)c2ccoc12 was read as Vaccinia mCherry 34% and VACV Venus inh -6%.
For COc1ccc(CN2c3cc(S(=O)(=O)N4CCOCC4)ccc3N3CCCC32)cc1 (stereo not given) the results were NS1 inh 10%, HCV inh -3%, VACV Venus inh -9% and Pf growth 96h 8.3µM*.
Screening O=C(Cc1cccc2ccccc12)N/N=C/c1ccc(OC(=O)/C=C/c2ccco2)cc1 returned NS1 inh 13%, Pf growth 48h 12µM*, HCV inh inconclusive, Vaccinia mCherry -21%, VACV Venus inh -20% and Pf growth 96h inconclusive.
Screening COc1ccc(CC(=O)NNC(=O)c2nn(Cc3ccccc3)c(=O)c3ccccc23)cc1OC returned NS1 inh 6%, Pf growth 48h 3.3µM*, HCV inh -3% and Pf growth 96h inconclusive.
For O=C(CNC(=O)c1ccc(F)cc1)N/N=C/c1cn[nH]c1-c1ccccc1 the results were NS1 inh -4%, Pf growth 48h -2%, HCV inh 10%, Vaccinia mCherry inactive, VACV Venus inh -23% and Pf growth 96h 30%.
`COc1ccc(CCC(C)NCc2ccc(Cl)c(Cl)c2)cc1` (stereo not given) gave NS1 inh -25%, Pf growth 48h 9%, HCV inh -1% and Pf growth 96h 6.6µM*.
`CCn1c2ccccc2c2cc(NC(=O)c3ccc(Br)o3)ccc21` gave NS1 inh 16%, HCV inh inconclusive, Vaccinia mCherry -19% and VACV Venus inh -5%.
CCCCNc1nc(Oc2ccc(=O)n(-c3ccccc3)n2)nc(N(CC)CC)n1 was read as Vaccinia mCherry -22% and VACV Venus inh -22%.
`CCc1ccc(-c2nc(CN3CCC(C(=O)N4CCN(c5ccccn5)CC4)CC3)c(C)o2)cc1` gave NS1 inh -8%, Pf growth 48h -43%, HCV inh 11µM* and Pf growth 96h 39%.
For CCCN1CCc2c(sc(NC(=S)NC(=O)c3ccccc3)c2C#N)C1 the results were Pf growth 48h inconclusive, HCV inh -19% and Pf growth 96h 0%.
`CCn1c(SCC(=O)Nc2ccc3c(c2)OCCO3)nnc1-c1cccnc1` gave NS1 inh -10%, Pf growth 48h 2%, HCV inh 7%, Vaccinia mCherry -9%, VACV Venus inh -12% and Pf growth 96h inconclusive.
For CC(C)(C)N1C(=O)c2ccccc2NC(=O)N1Cc1ccc(Br)cc1 the results were NS1 inh -8%, HCV inh -1%, Vaccinia mCherry inactive, VACV Venus inh inconclusive and Pf growth 96h 8.3µM*.
Screening Cc1ccc(NC(=O)CCC(=O)N/N=C/c2cccnc2)cc1 returned NS1 inh -1%, Pf growth 48h 12%, HCV inh 19%, Vaccinia mCherry -16%, VACV Venus inh -3% and Pf growth 96h 3.7µM*.
`CCc1ccc(-c2cc(C)no2)cc1S(=O)(=O)NCCCN1CCN(c2ccccc2)CC1` gave NS1 inh -15%, Pf growth 48h 13µM*, HCV inh 2µM*, Vaccinia mCherry -7%[7.34 µM], VACV Venus inh 10%[7.34 µM] and Pf growth 96h inconclusive.
`COc1ccccc1-c1nnc(SCCN2CCOCC2)n1-c1ccc(C)cc1` gave NS1 inh -5%, Pf growth 48h inconclusive, HCV inh 8% and Pf growth 96h -23%.
`Cc1ccc(CNC(=O)c2ccc(N(C)S(=O)(=O)c3ccccc3)cc2)cc1` gave NS1 inh -7%, Pf growth 48h inconclusive, HCV inh inconclusive, Vaccinia mCherry -17%, VACV Venus inh -6% and Pf growth 96h inconclusive.
Screening CSc1ccccc1NC(=O)C1CC(c2ccccc2O)=NO1 (stereo not given) returned NS1 inh -11%, Pf growth 48h -6%, HCV inh -11%, Vaccinia mCherry -3% and VACV Venus inh -17%.
Screening CC(OC(=O)c1ccco1)C(=O)NCc1cccs1 (stereo not given) returned NS1 inh 5%, Pf growth 48h 0%, HCV inh 20% and Pf growth 96h 12µM*.
For O=C(N1CCCCC1)N1CCC(c2nc3ccccc3[nH]2)CC1 the results were NS1 inh 0%, Pf growth 48h -1%, HCV inh 6% and Pf growth 96h 3%.
CCCCN=C1NN=C(c2cc3ccccc3o2)CS1 was read as NS1 inh -18%, Pf growth 48h inconclusive, HCV inh 1%, Vaccinia mCherry -12%, VACV Venus inh -5% and Pf growth 96h 13µM*.
`O=C(NCCc1ccc(Cl)cc1)c1cccc(S(=O)(=O)N2CCCC2)c1` gave Vaccinia mCherry -11% and VACV Venus inh -14%.
`C=CCN1c2ccccc2[C@]23C[C@@H](C(=O)OC)N(C(=O)NCCC)C2=NC(C(=O)OC)=C(C(=O)OC)[C@H]13` gave NS1 inh 11%, Pf growth 48h 3.3µM*, HCV inh inconclusive, Vaccinia mCherry inactive, VACV Venus inh 42% and Pf growth 96h 4.1µM*.
Screening Cc1ccc(C(=O)COc2ccccc2N2C(=O)c3ccccc3C2=O)cc1 returned NS1 inh 4%, Pf growth 48h 38%, HCV inh 3%, Vaccinia mCherry -5%, VACV Venus inh -6% and Pf growth 96h 3.3µM*.
Screening Cc1ccc(-n2c(C)cc(/C=C3\NC(=O)NC3=O)c2C)c(C)c1 returned NS1 inh -2%, Pf growth 48h 13µM*, HCV inh 6%, Vaccinia mCherry -14%, VACV Venus inh -3% and Pf growth 96h 13µM*.
Cc1ccc(/C=C/c2ccc(N(C)C)cc2)[n+](C)c1 was read as NS1 inh 2%, Pf growth 48h 1.2µM*, HCV inh 3.2µM*, Vaccinia mCherry -16%, VACV Venus inh 152% and Pf growth 96h 219%.
CCCc1nn2c(=O)cc(COc3ccc(/C=C(\C#N)C(=O)Nc4ccc(F)cc4)cc3)nc2s1 was read as Vaccinia mCherry 1% and VACV Venus inh -5%.
CCOC(=O)C1CCN(C(=O)Cn2nc(C)n3nc(-c4ccc(OC)cc4)cc3c2=O)CC1 was read as NS1 inh -13%, Pf growth 48h -5%, HCV inh inconclusive and Pf growth 96h inconclusive.
Screening COC(=O)Nc1ccc(S(=O)(=O)N2CCCCC2C(=O)NCc2ccco2)cc1 (stereo not given) returned NS1 inh 2%, HCV inh inconclusive, Vaccinia mCherry inactive, VACV Venus inh inconclusive and Pf growth 96h -25%.
